VHR inh abs: VHR1 phosphatase inhibitors, primary screen, biochemical, absorbance, uHTS. Dual specificity protein phosphatase 3 (Homo sapiens), P51452. recombinant VHR phosphatase, pNPP absorbance. inhibition, % at 13.3 µM. 290,000 compounds, 0.52% hits. AID 1654, 2009; in the data active = inhibition above about 50%
Target sequence (P51452 whole entry, looked up): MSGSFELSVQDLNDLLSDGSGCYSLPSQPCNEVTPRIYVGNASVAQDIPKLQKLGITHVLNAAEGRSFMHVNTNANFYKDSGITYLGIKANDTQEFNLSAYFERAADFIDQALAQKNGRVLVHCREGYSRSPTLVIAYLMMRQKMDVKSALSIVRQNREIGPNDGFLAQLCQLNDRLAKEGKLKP
RN4220 kill: growth inhibition of S. aureus RN4220, primary screen, OD600 | 16 h | inhibition, % (no concentration beside the values) | 330,000 compounds, 0.33% hits | AID 1259311, 2017; in the data active = inhibition above about 85%;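 note: plate controls were untreated cells for no effect and reference antibiotic for full effect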
SARS 3CLpro inh-1: SARS-CoV 3CLpro protease inhibitors, primary screen, biochemical, quenched FRET. Replicase polyprotein 1ab (Severe acute respiratory syndrome coronavirus), P0C6X7. AID 1706, 2009. 290,000 compounds, 0.14% hits. inhibition, % at 6 µM. recombinant SARS-CoV 3CLpro, quenched FRET peptide cleavage; in the data active = inhibition above about 12%
PrPC TRFRET: inhibitors of human cell surface prion protein PrPC, primary screen, cell-based, TR-FRET; Major prion protein (Homo sapiens), P04156; TR-FRET read-out; inhibition, % at 13.8 µM; 370,000 compounds, 0.43% hits; AID 720596, 2013; in the data active = inhibition above about 24%; note: 0% = median of the test wells and 100% = reference compound wells
ugtP null kill: growth inhibition of ugtP-null S. aureus, primary screen, RN4220 ugtP deletion, OD600; 16 h; growth inhibition, % (test concentration not listed); 330,000 compounds, 0.54% hits; in the data active = growth inhibition above about 68%;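 note: plate controls were untreated wells for no effect and antibiotic for full effect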
BJeLR viability: MLPCN primary cell-based screen for lethality selective to Ras in HRASV12 cells. BJeLR (HRASV12) viability, CellTiter-Glo ATP luminescence, 48 h. inhibition, % (no concentration beside the values). AID 1554, 2009. 300,000 compounds, 0.17% hits; in the data active = inhibition above about 50%
SARS 3CLpro inh-2: confirmation of SARS coronavirus 3C-like protease inhibitors, retest, confirmation, biochemical | shares compounds with SARS 3CLpro inh-1 | QFRET protease activity assay, 3CLpro | inhibition, % at 6 µM | 380 compounds, 36% hits; in the data active = inhibition above about 13%
The depositor's hits bear a star; nt = no result shown. Rows were chosen to be rich in hits. Some 1.4% of all compounds tested hit in one or more screens of this group.

SMILES	VHR inh abs	RN4220 kill	SARS 3CLpro inh-1	PrPC TRFRET	ugtP null kill	BJeLR viability	SARS 3CLpro inh-2
CC1(C)C2CC=C(/C=N/NC(=S)Nc3cccnc3)C1C2 (centres undefined)	28	nt	15*	-6	nt	0	39*
Cc1cccc(-n2nc(C)c3c(C(=O)O)cc(-c4cccs4)nc32)c1	-15	3	13*	9	-15	0	8
Cc1ccc(C2C3=C(CC(C)(C)CC3=O)Nc3onc(C)c32)cc1 (centres undefined)	-6	2	15*	7	-2	-9	-3
COC(=O)c1c(NC(=O)C2CCCCC2C(=O)O)sc2c1CCCCC2 (centres undefined)	26	15	6	1	-2	4	nt
COc1cc(NS(=O)(=O)c2ccc(NC(=S)NC(=O)c3ccc(F)cc3)cc2)nc(OC)n1	12	10	12*	-4	11	-6	6
CCN(CC)C(=O)c1[nH]cnc1C(=O)NC(C)C(=O)OCc1ccccc1 (centres undefined)	nt	7	nt	nt	5	nt	nt
O=C(CSc1ccc(F)cc1)Nc1ccc2c(c1)C(=O)NC2=O	21	0	13*	-6	1	-8	1
O=C(CN1C(=O)C(=Cc2ccccc2)SC1=S)Nc1cccnc1	nt	4	nt	nt	-6	nt	nt
C/C(=N\N=C(/N)SC1CC(=O)N(c2cccc(Cl)c2)C1=O)c1cccs1 (centres undefined)	22	nt	13*	5	nt	5	2
Cc1c(C(=O)N2CCCC2)oc2c1-c1nn(CC(=O)NCCCN3CCCCC3)cc1CC2	47	6	5	-4	0	11	nt
O=C(Cn1nnc2ccccc21)N/N=C\c1cccs1	7	nt	14*	-2	nt	-4	16*
COCc1nnc(NC(=O)c2ccc(S(=O)(=O)N3CCCc4ccccc43)cc2)o1	15	29	5	4	9	-7	nt
O=C(O)c1cn(C2CC2)c2cc(N3CCOCC3)c(F)cc2c1=O	nt	nt	-3	nt	nt	nt	nt
CC(=O)Nc1ccc(NC(=O)C/C(C)=N/NC(=O)COc2cc(C)c(Br)cc2Br)cc1	20	nt	16*	-12	nt	-6	1
CC(=O)C1=NN(c2ccccc2)C2(SC(=Cc3ccccc3)C(=O)N2c2ccccc2)S1 (centres undefined)	nt	1	nt	nt	2	nt	nt
CSc1ncc(Cl)c(C(=O)NCc2ccc3c(c2)OCO3)n1	22	8	0	-1	4	-5	nt
Cc1noc(C)c1S(=O)(=O)Nc1ccc(C(=O)Nc2ccc(OC(F)(F)F)cc2)cc1	2	1	13*	6	-16	6	8
O=C(NN=Cc1ccccn1)c1cc(Br)ccc1O	nt	6	nt	nt	-4	nt	nt
O=C(CSc1ccccn1)Nc1nonc1[N+](=O)[O-]	-6	40	41*	4	86*	23	49*
CCOc1ccc(N(CC(=O)NCCSCc2ccco2)S(=O)(=O)c2ccc(C)cc2)cc1	-14	-2	12*	-3	4	1	-1
COC(=O)c1ccc(C23CC4(C2)C(CN(Cc2ccc(-c5ccccc5)cc2)C4c2ccccc2)C3c2ccc(Cl)nc2)cc1 (centres undefined)	nt	1	nt	nt	2	nt	nt
COc1cc(NC(=O)c2cc(Cl)nnc2Cl)cc(OC)c1OC	20	5	22*	-11	13	11	6
CCc1nnc(NS(=O)(=O)c2ccc(NC(=O)/C=C/C(=O)O)cc2)s1	6	nt	6	3	nt	-8	nt
CN1CCN(S(=O)(=O)c2ccc(NC(=S)NC(=O)c3ccccc3)cc2)CC1	-12	-2	5	0	46	1	nt
